This is an account of results in PubChem BioAssay (EPA / NIEHS).

Assay [1] concerns the target Estrogen-related receptor gamma (Homo sapiens) (UniProt P62508). In words: ATG_ERRg_TRANS: Attagene TRANS-FACTORIAL HepG2 Assay for human Estrogen-Related Receptor gamma (ERRg) (AID 2282977; active = hit-call score of the fitted dose curve at least 0.9, where 1 is the maximum;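 note: hits increase reporter signal over DMSO so potencies reflect activators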). The following applies: HepG2 Attagene TRANS reporter, ERRg transactivation. The method, boiled down:
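Readout: fluorescent reporter-mRNA fragments resolved by capillary electrophoresis after RT-PCR and HpaI cut. Cells: transiently transfected HepG2 carrying GAL4-UAS reporters driven by exogenous NR-Gal4 chimeras, dosed 24 h. Activity fitted upward relative to DMSO baseline.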

In assay [2] the target is Glucocorticoid receptor (Homo sapiens) (UniProt P04150). Kind of assay: ATG_GR_TRANS: Attagene TRANS-FACTORIAL HepG2 Assay for human Glucocorticoid Receptor (GR) (AID 2282978; active = hit-call score of the fitted dose curve at least 0.9, where 1 is the maximum;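 note: activators score as hits since higher reporter transcript over DMSO is fitted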). The following applies: HepG2 Attagene TRANS GR reporter, mRNA transcription. The procedure, abridged:
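After 24 h incubation with test chemical, transfected HepG2 cells were lysed for RNA; reporter cDNA was amplified, FAM-labelled, HpaI-digested and sized on a capillary analyser. Signal gain relative to DMSO was scored.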

Assay [3] deals with Bile acid receptor (Homo sapiens) (UniProt Q96RI1). Kind of assay: ATG_FXR_TRANS: Attagene TRANS-FACTORIAL HepG2 Assay for Farnesoid X Receptor (FXR) (AID 2282979; active = hit-call score of the fitted dose curve at least 0.9, where 1 is the maximum;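 note: hits raise reporter mRNA above DMSO so AC50 marks FXR activation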). The following applies: HepG2 Attagene TRANS FXR-GAL4 reporter transcription. The method, boiled down: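 Reporter transcripts from transfected HepG2 cells were measured 24 h after dosing, using RT-PCR with capillary electrophoresis of 6-FAM-labelled fragments. The read-out reflects activity of exogenous FXR-Gal4 chimera on GAL4-UAS units, with induction relative to DMSO.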
Chain of Bile acid receptor (Homo sapiens) (Q96RI1 whole entry, looked up, the tested form may be a part): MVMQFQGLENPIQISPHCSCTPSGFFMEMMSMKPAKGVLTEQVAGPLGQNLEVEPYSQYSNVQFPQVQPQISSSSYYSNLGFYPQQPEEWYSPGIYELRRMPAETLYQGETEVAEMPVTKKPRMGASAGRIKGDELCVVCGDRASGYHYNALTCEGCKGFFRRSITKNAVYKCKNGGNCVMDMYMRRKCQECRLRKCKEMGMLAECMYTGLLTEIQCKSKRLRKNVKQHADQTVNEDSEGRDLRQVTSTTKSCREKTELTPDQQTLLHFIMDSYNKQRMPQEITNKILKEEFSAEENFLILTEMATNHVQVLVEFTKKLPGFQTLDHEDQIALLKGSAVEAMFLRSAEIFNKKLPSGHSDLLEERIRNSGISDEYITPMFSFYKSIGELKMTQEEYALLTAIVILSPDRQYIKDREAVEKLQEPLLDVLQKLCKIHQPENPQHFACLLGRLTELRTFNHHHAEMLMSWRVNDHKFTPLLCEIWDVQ

For assay [4], the target named is Oxysterols receptor LXR-beta (Homo sapiens) (UniProt P55055). In words: ATG_LXRb_TRANS: Attagene TRANS-FACTORIAL HepG2 Assay for human Liver X Receptor beta (LXRb) (AID 2282981; active = hit-call score of the fitted dose curve at least 0.9, where 1 is the maximum). The following applies: HepG2 Attagene TRANS GAL4-LXRb reporter, mRNA. The procedure, abridged:
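Readout: fluorescent reporter mRNA fragments resolved by capillary electrophoresis after RT-PCR. System: transiently transfected human HepG2, exogenous LXRb-Gal4 chimera driving GAL4-UAS reporter, 24 h dosing. Activity fitted upward against DMSO baseline.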

The target of assay [5] is Hepatocyte nuclear factor 4-alpha (Homo sapiens) (UniProt P41235). Kind of assay: ATG_HNF4a_TRANS: Attagene TRANS-FACTORIAL HepG2 Assay for human Hepatocyte Nuclear Factor 4 alpha (HNF4a) (AID 2282982; active = hit-call score of the fitted dose curve at least 0.9, where 1 is the maximum). The following applies: HepG2 HNF4a transactivation reporter, mRNA readout. The procedure, abridged:
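Transient MRTU transfection of HepG2, 24 h dosing. Readout: reporter mRNA via RT-PCR + capillary electrophoresis, fluorescence; activity fit upward relative to DMSO control.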

Assay [6] can be described thus: ATG_M_32_TRANS: Attagene TRANS-FACTORIAL HepG2 Assay for M32 Transcription Factor (Internal Marker) (AID 2282984; active = hit-call score of the fitted dose curve at least 0.9, where 1 is the maximum;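 note: transcript level of a background control reporter unit measured by RT-PCR and capillary electrophoresis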). To be noted: HepG2 Attagene TRANS M32 internal marker reporter. The procedure, abridged: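 Read-out: fluorescent reporter cDNA fragments resolved by capillary electrophoresis after RT-PCR of total RNA. Transfected HepG2 cells were exposed to chemical for 24 h. Activity scored in the positive direction relative to DMSO.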

Assay [7] has as its target Transcriptional activator Myb (Homo sapiens) (UniProt P10242). In words: ATG_Myb_CIS: Attagene CIS-FACTORIAL HepG2 Assay for human Myeloblastosis (Myb) Proto-Oncogene Transcription Factor (AID 2282986). The following applies: HepG2 Attagene CIS-FACTORIAL Myb reporter transcription; actives raise or lower the signal. The method, boiled down: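 After 24 h of compound dosing, total RNA from transfected HepG2 cells is reverse-transcribed and the reporter sequences amplified, labeled and separated by capillary electrophoresis. Values come from bidirectional fitting against DMSO.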

For assay [8], the target named is Nuclear respiratory factor 1 (Homo sapiens) (UniProt Q16656). In words: ATG_NRF1_CIS: Attagene CIS-FACTORIAL HepG2 Assay for human Nuclear Respiratory Factor 1 (NRF1) Orphan Gene (AID 2282987). To be noted: HepG2 NRF1 cis-element reporter, Attagene multiplex; actives raise or lower the signal. The method, boiled down:
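Measured: fluorescent reporter-specific RT-PCR products from transfected HepG2 cells, separated by capillary electrophoresis. Exposure lasted 24 h. Analysis used bidirectional curve fitting with DMSO as negative control.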

Assay [9] is described as follows: ATG_NFI_CIS: Attagene CIS-FACTORIAL HepG2 Assay for human Nuclear Factor I (NFI) (AID 2282989). To be noted: HepG2 cis-regulatory reporter, NFI response element transcription; actives raise or lower the signal. The method, boiled down:
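Reporter transcription driven by endogenous transcription factors in HepG2 cells; 24 h treatment. Quantitation by labelled RT-PCR fragments on capillary electrophoresis, gain- or loss-of-signal relative to DMSO.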

The target in assay [10] is Myc proto-oncogene protein (Homo sapiens) (UniProt P01106). In words: ATG_Myc_CIS: Attagene CIS-FACTORIAL HepG2 Assay for human Myelocytomatosis (Myc) Proto-Oncogene Transcription Factor (AID 2282990). The following applies: HepG2, Attagene cis-reporter transcription factor activity; actives raise or lower the signal. The procedure, abridged:
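Read-out: fluorescent reporter mRNA fragments resolved by capillary electrophoresis after RT-PCR. Human HepG2 liver cells carried transfected cis-element reporter units and were dosed for 24 h. Gain or loss of signal fitted relative to DMSO baseline.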

Assay [11] can be described thus: ATG_NF_kB_CIS: Attagene CIS-FACTORIAL HepG2 Assay for human Nuclear Factor Kappa B (NF-kB) (AID 2282991). To be noted: HepG2 Attagene cis-factorial NF-kB reporter mRNA; actives raise or lower the signal. The procedure, abridged: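 Fluorescence of labelled RT-PCR products separated by capillary electrophoresis gives reporter mRNA levels from transfected HepG2 cells exposed 24 h; values are fitted in both directions relative to DMSO.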

Assay [12] in a line: ATG_NRF2_ARE_CIS: Attagene CIS-FACTORIAL HepG2 Assay for human Nuclear Factor Erythroid 2 Related Factor 2 (NFR2) response to Antioxidant Response Elements (ARE) (AID 2282992). The following applies: HepG2 Attagene ARE/NRF2 reporter, transcription factor activity; actives raise or lower the signal. The procedure, abridged:
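Endogenous transcription factor activity in human liver HepG2 cells is tracked via a cis-element-driven reporter within a multiplexed set. mRNA induction is read by RT-PCR and capillary electrophoresis after 24 h, with DMSO as baseline.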

The nature of assay [13]: ATG_Oct_MLP_CIS: Attagene CIS-FACTORIAL HepG2 Assay for human Octamer-Binding Transcription Factor (Oct) (AID 2282993). To be noted: HepG2 Attagene cis-factorial Oct reporter, mRNA; actives raise or lower the signal. The procedure, abridged:
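Transfected HepG2 cells, 24 h treatment. Reporter mRNA quantified by RT-PCR–capillary electrophoresis; bidirectional fitting against DMSO.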

Assay [14] addresses Cellular tumor antigen p53 (Homo sapiens) (UniProt P04637). Kind of assay: ATG_p53_CIS: Attagene CIS-FACTORIAL HepG2 Assay for human p53 Transcription Factor (AID 2282994). To be noted: HepG2 p53 cis-element reporter, Attagene mRNA; actives raise or lower the signal. The procedure, abridged:
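Steps: transfect HepG2 with multiplexed cis reporter constructs; dose chemicals 24 h; extract RNA, reverse-transcribe, PCR-amplify reporter sequences; FAM-label, HpaI-digest, resolve fragments by CE. Activity fitted both directions relative to DMSO.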

Assay [15] is described as follows: BSK_3C_TissueFactor: BioMAP Diversity Plus: 3C Assay for Tissue Factor Biomarker Activity (AID 2282997). To be noted: BioMAP 3C HUVEC, tissue factor biomarker readout; actives raise or lower the signal. The method, boiled down:
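Tissue factor on primary human umbilical vein endothelium was read by ELISA 24 h after dosing, gain or loss relative to DMSO. Cytotoxicity ran alongside via SRB (0.1%, TCA-fixed, 560 nm).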

Assay [16] can be described thus: BSK_3C_uPAR: BioMAP Diversity Plus: 3C Assay for Urokinase-type plasminogen activator receptor (uPAR) Biomarker Activity (AID 2282998). To be noted: BioMAP 3C HUVEC, uPAR biomarker ELISA; actives raise or lower the signal. The method, boiled down:
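Readout: ELISA for surface uPAR. System: human umbilical vein endothelial primary cells, 24 h after chemical exposure. Analysis: bidirectional fit, DMSO baseline.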
Background: ELISA stands for enzyme-linked immunosorbent assay.

Assay [17] is described as follows: ATG_GAL4_TRANS: Attagene TRANS-FACTORIAL HepG2 Assay for GAL4 (Internal Marker) (AID 2282976; active = hit-call score of the fitted dose curve at least 0.9, where 1 is the maximum). To be noted: HepG2 Attagene TRANS GAL4 internal marker reporter. The method, boiled down:
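In transfected human HepG2 liver cells dosed 24 h, GAL4 reporter mRNA serves as a baseline marker. Detection by RT-PCR with fluorescent capillary electrophoresis, activity fitted upward relative to DMSO.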

Assay [18] addresses Oxysterols receptor LXR-alpha (Homo sapiens) (UniProt Q13133). In words: ATG_LXRa_TRANS: Attagene TRANS-FACTORIAL HepG2 Assay for human Liver X Receptor alpha (LXRa) (AID 2282980; active = hit-call score of the fitted dose curve at least 0.9, where 1 is the maximum). To be noted: HepG2 Attagene TRANS reporter, LXRa transactivation. The method, boiled down:
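Chemical-induced reporter mRNA measured by RT-PCR with fluorescent labelling and capillary electrophoresis after 24 h dosing of transiently transfected HepG2 cells expressing exogenous NR-Gal4 chimeras; increases scored against DMSO baseline.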

A short description of assay [19]: ATG_M_06_TRANS: Attagene TRANS-FACTORIAL HepG2 Assay for M06 Transcription Factor (Internal Marker) (AID 2282983; active = hit-call score of the fitted dose curve at least 0.9, where 1 is the maximum). To be noted: HepG2 Attagene TRANS M06 internal marker reporter. The procedure, abridged: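 Background-control reporter readout: after 24 h chemical exposure of transiently transfected HepG2 (GAL4-UAS reporter units), mRNA quantified by RT-PCR with fluorescent labeling and capillary electrophoresis. Gain-of-signal fitting against DMSO baseline.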

In assay [20] the target is Nuclear receptor subfamily 4 group A member 2 (Homo sapiens) (UniProt P43354). Kind of assay: ATG_NURR1_TRANS: Attagene TRANS-FACTORIAL HepG2 Assay for human Nuclear Receptor Related Protein 1 (NURR1) (AID 2282985; active = hit-call score of the fitted dose curve at least 0.9, where 1 is the maximum). The following applies: HepG2 Attagene TRANS reporter, mRNA readout. The method, boiled down: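 Read-out: reporter mRNA induction by RT-PCR plus capillary electrophoresis with fluorescence detection, after 24 h dosing of transfected HepG2 cells. Exogenous NR-Gal4 chimera activity drives GAL4-UAS reporter; activity fitted upward versus DMSO.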

“And” between values parts separate entries of the source, which are not always exact repeats. Equal entries are not always repeated. Results filed as inconclusive are left out. Some compounds were tested as several samples or in several runs, with calls that do not always agree. The source made the active and inactive calls. Rule for the calls, unless noted: active = hit-call score of the fitted dose curve at least 0.9, where 1 is the maximum; inactive = score below 0.9.

Chain of Cellular tumor antigen p53 (Homo sapiens) (P04637 whole entry, looked up, the tested form may be a part): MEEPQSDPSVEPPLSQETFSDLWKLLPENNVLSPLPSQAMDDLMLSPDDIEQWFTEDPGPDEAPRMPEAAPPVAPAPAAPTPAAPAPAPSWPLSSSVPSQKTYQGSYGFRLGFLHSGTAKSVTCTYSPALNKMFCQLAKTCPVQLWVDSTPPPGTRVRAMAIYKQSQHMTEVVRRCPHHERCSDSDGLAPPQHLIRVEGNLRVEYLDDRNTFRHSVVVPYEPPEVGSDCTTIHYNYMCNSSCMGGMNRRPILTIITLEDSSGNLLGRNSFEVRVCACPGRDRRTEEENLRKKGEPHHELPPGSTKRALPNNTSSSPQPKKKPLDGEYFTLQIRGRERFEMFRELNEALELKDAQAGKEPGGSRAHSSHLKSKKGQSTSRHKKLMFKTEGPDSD
Chain of Oxysterols receptor LXR-beta (Homo sapiens) (P55055 whole entry, looked up, the tested form may be a part): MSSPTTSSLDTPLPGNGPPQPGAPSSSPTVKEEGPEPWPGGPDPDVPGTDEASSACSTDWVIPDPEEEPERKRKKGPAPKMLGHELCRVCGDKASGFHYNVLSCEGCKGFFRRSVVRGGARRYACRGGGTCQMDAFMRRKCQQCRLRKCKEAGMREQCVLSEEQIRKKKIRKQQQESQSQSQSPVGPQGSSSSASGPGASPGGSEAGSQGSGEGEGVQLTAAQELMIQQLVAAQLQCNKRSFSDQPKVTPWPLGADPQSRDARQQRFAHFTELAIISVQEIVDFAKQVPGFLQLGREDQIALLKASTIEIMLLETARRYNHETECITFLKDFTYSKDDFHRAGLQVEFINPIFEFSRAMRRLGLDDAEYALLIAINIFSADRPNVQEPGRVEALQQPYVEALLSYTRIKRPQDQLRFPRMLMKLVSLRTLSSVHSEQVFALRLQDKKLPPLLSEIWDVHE
Chain of Transcriptional activator Myb (Homo sapiens) (P10242 whole entry, looked up): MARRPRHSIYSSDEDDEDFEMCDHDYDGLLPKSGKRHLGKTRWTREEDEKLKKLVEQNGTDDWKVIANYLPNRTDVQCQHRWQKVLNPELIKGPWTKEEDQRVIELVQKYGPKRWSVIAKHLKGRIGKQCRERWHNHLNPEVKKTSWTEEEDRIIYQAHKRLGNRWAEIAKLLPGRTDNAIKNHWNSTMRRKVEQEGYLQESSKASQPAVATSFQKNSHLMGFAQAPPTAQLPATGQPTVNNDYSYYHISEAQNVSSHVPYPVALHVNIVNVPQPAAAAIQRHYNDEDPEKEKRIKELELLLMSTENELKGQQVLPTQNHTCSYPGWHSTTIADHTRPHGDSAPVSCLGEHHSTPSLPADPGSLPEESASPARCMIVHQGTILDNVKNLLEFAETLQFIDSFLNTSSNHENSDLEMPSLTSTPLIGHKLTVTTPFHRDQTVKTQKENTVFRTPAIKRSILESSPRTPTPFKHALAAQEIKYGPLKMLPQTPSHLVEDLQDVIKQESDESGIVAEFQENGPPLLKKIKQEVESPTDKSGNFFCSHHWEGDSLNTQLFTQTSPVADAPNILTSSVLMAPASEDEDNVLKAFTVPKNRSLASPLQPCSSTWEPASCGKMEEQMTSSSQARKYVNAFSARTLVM
Chain of Oxysterols receptor LXR-alpha (Homo sapiens) (Q13133 whole entry, looked up, the tested form may be a part): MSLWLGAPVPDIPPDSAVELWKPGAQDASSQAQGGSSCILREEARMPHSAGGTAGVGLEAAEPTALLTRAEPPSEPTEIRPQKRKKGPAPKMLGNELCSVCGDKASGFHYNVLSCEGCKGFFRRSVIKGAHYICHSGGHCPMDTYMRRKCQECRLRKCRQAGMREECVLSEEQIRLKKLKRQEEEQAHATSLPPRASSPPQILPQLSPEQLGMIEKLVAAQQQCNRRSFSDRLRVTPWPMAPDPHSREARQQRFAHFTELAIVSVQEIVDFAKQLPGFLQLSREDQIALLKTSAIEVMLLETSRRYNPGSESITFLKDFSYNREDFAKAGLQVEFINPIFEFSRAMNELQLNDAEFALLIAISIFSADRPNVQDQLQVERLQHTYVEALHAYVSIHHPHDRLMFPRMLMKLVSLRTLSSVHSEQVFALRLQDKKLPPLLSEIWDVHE
Chain of Estrogen-related receptor gamma (Homo sapiens) (P62508 whole entry, looked up, the tested form may be a part): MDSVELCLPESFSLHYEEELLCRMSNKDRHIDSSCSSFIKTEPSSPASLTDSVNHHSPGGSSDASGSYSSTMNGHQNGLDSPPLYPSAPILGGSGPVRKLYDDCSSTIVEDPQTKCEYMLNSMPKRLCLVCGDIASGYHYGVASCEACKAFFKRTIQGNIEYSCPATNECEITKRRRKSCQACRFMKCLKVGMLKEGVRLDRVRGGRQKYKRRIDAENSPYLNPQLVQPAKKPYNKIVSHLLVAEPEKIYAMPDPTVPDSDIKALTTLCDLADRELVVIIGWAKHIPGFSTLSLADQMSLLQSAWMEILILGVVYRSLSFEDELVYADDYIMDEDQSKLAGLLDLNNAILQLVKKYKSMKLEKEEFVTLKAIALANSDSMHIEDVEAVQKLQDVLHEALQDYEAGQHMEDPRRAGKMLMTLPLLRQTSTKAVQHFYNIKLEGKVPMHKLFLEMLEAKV
Chain of Glucocorticoid receptor (Homo sapiens) (P04150 whole entry, looked up): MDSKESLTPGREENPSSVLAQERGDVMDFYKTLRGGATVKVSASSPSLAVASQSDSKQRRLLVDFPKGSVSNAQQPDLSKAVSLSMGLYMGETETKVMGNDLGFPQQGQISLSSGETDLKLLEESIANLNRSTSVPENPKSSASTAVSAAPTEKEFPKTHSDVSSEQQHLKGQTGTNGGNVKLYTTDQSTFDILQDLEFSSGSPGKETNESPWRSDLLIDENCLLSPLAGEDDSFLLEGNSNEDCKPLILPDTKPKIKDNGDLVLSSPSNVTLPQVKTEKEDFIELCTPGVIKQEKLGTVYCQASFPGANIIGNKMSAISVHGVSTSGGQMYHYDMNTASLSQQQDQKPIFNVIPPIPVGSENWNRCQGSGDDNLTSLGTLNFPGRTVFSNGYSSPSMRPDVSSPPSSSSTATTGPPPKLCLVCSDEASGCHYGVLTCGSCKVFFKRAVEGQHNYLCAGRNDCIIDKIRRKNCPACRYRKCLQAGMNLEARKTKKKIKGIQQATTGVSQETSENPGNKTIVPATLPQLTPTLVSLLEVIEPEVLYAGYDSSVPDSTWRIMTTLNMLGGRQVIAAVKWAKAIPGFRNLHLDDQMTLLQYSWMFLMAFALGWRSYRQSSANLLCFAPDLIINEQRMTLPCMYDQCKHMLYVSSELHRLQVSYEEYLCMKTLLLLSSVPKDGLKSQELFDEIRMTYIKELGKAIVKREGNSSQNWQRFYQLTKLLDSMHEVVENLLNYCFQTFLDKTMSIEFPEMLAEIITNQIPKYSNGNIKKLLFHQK
Chain of Myc proto-oncogene protein (Homo sapiens) (P01106 whole entry, looked up, the tested form may be a part): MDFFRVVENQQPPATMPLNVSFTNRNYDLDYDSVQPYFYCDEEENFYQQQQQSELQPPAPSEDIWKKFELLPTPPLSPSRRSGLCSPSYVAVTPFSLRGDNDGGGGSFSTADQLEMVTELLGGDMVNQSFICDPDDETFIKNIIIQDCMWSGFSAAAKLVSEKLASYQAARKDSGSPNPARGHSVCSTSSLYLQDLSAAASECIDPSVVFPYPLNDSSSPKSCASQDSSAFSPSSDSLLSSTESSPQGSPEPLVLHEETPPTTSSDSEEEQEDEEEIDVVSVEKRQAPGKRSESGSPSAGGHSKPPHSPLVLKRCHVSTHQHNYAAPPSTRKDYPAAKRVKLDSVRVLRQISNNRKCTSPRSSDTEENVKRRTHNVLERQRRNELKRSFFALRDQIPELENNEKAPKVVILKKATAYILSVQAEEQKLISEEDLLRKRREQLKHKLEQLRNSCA
Chain of Hepatocyte nuclear factor 4-alpha (Homo sapiens) (P41235 whole entry, looked up): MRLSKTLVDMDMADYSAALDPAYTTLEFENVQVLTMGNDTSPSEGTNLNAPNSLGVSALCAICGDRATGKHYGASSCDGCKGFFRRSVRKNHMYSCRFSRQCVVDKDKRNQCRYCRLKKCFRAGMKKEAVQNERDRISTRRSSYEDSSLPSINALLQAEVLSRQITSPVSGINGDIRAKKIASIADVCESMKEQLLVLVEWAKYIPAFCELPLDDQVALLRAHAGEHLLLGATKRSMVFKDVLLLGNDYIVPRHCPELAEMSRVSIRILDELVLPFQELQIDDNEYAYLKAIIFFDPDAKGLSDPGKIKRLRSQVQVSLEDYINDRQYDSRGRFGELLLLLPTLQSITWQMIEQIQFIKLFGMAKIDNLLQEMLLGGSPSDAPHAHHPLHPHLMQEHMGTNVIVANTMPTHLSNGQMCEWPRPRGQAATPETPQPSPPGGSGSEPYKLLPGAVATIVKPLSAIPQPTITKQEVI

As usually defined, the AC50 is the concentration giving half of the maximal activity seen. `N#CC(CCc1ccc(Cl)cc1)(Cn1cncn1)c1ccccc1` (stereo not drawn): the result in assay [1], in assay [2], in [3], in assay [4], in assay [5] and in assay [6] was inactive. Also, the molecule was called inactive in assay [7], in assay [8], in assay [9], in [10], in assay [11] and in assay [13]. The result in [14], in assay [15] and in assay [16] was inactive. Besides, the AC50 in [12] is 10.3 µM (active).

On to `CO/C=C(/C(=O)OC)c1ccccc1Oc1cc(Oc2ccccc2C#N)ncn1`, for which the molecule was called inactive in assay [17], in assay [1], in assay [2], in assay [18], in assay [4] and in assay [5]. Moreover, the molecule was called inactive in [19], in [6], in assay [20], in [7], in [8] and in assay [9]. Also, the molecule was classed as inactive in [10], in assay [12], in assay [13], in assay [14] and in [15]. The concentration at half-maximal activity (AC50) is 71.2 µM (active) in assay [20]; 65.6 µM (active) in [8]; 15.6 µM (active) in assay [13]; 21.1 µM (active) and 24.6 µM (active) in assay [15]; 13.3 µM (active) [middle of 4 runs] in assay [16].

As to `C=CCC1=C(C)C(OC(=O)C2C(C=C(C)C)C2(C)C)CC1=O` (stereo not drawn), the call in assay [17], in assay [1], in assay [2], in [3], in [18] and in assay [4] was inactive. Also, the call in [5], in assay [19], in assay [6], in assay [7], in assay [8] and in [9] was inactive. Besides, the call in assay [10], in [11], in assay [13] and in [14] was inactive. For the same molecule, the AC50 is 35.7 µM (active) and 35 µM (active) and 27.2 µM (active) in assay [3]; 179 µM (active) in assay [5]; 136 µM (active) and 144 µM (active) in assay [8]; 61.6 µM (active) [middle of 5 runs] in assay [9]; 43.2 µM (active) and 105 µM (active) in assay [11]; 47.5 µM (active) [middle of 5 runs] in assay [13]. Besides, the half-maximal activity concentration (AC50) in assay [14] is 170 µM (active) and 86.4 µM (active); in assay [15] it was 34 µM (active) [middle of 4 runs]; in assay [16], 35.3 µM (active) [middle of 4 runs].
